From PubChem BioAssay
A selection: hits, their analogues and other compounds. The true share with any hit is near 4.2%.
GDH-TPI counter-1 – GDH-TPI coupling enzyme inhibitors, primary screen, artefact control for M. tuberculosis FBA inhibitor project, biochemical, absorbance, full deck | GDH-TPI coupled enzyme counterscreen, NADH absorbance | inhibition, % at 4.8 µM | 360,000 tested, 1.2% active | AID 588335, 2011; in the data active means inhibition above about 30%;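 further: 0% = DMSO wells and 100% = wells lacking the enzyme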
RecA intein inh – Mtb RecA intein splicing inhibitors, primary screen, biochemical, fluorescence, HTS; cell-free RecA intein splicing; inhibition, % (no concentration beside the values); 290,000 tested, 0.75% active; AID 2221, 2009; in the data active means inhibition above about 30%;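 further: 0% = vehicle wells and 100% = reference inhibitor control wells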
Target sequence (P9WHJ3 whole entry, looked up): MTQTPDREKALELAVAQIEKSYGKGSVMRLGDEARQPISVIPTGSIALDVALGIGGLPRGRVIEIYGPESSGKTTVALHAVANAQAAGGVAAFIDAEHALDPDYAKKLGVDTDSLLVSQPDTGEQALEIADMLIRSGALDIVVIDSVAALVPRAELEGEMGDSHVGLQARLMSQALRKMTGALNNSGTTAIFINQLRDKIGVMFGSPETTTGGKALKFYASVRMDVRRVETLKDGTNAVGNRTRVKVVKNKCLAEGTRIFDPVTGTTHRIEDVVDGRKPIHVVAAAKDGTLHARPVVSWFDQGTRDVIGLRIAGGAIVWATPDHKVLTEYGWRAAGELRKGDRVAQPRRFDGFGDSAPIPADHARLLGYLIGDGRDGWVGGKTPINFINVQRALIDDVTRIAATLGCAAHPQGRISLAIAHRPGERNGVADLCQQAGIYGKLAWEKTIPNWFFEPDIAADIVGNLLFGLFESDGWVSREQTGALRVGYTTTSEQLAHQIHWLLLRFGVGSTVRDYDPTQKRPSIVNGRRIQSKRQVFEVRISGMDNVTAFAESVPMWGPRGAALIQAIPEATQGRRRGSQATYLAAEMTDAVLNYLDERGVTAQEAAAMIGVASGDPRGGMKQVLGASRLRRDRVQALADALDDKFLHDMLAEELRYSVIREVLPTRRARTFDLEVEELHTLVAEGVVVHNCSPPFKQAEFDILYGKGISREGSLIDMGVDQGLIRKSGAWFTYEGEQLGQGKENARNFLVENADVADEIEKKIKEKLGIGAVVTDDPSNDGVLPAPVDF
FBA Mtb inh – Mtb FBA enzyme inhibitors, primary screen, biochemical, fluorescence, strain H37Rv; purified M. tuberculosis FBA, fluorescence read-out; inhibition, % at 1 µM; 360,000 tested, 2.3% active; Fructose-bisphosphate aldolase (Mycobacterium tuberculosis (strain ATCC 25618 / H37Rv)), …;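 further: 0% = vehicle and 100% = reference inhibitor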
BJeLR viability – MLPCN primary cell-based screen for lethality selective to Ras in HRASV12 cells; BJeLR (HRASV12) viability, CellTiter-Glo ATP luminescence, 48 h; AID 1554, 2009; 300,000 tested, 0.17% active; inhibition, % (concentration not given with the values); in the data active means inhibition above about 50%
PrPC surface inh – inhibitors of human cell surface prion protein PrPC, primary screen, cell-based, TR-FRET. Major prion protein (Homo sapiens), P04156. TR-FRET read-out. inhibition, % at 13.8 µM. 370,000 tested, 0.43% active. AID 720596, 2013; in the data active means inhibition above about 24%; further: 0% = median of the test wells and 100% = reference compound wells
Mtb FBA inh conf – M. tuberculosis aldolase blockers, biochemical, fluorescence, strain H37Rv, confirmation; shares compounds with FBA Mtb inh; purified M. tuberculosis FBA, fluorescence read-out; inhibition, % at 1 µM; 5,600 tested, 78% active;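 further: 0% = vehicle wells and 100% = reference inhibitor wells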
GDH-TPI counter-2 – GDH-TPI coupling enzyme inhibitors, artefact control for M. tuberculosis FBA inhibitor project, biochemical, fluorescence, high throughput; AID 652141, 2013; GDH-TPI coupled enzyme counterscreen; 5,600 tested, 81% active; shares compounds with FBA Mtb inh; inhibition, % at 1 µM; in the data active means inhibition above about 10%
GDH-TPI dose – GDH-TPI coupling enzyme inhibitors, dose response, artefact control for M. tuberculosis FBA inhibitor project, biochemical, fluorescence, IC50; IC50, µM; GDH-TPI coupled enzyme assay, artifact counterscreen; 170 tested, 79% active; shares compounds with FBA Mtb inh; call rule not given here
Active calls of the source: *; . = no result shown; + = active, no number. Unless noted, no stated cut-off is given here; in the data, active means inhibition above about 27%; inactive means the rest.

SMILES | GDH-TPI counter-1 | RecA intein inh | FBA Mtb inh | BJeLR viability | PrPC surface inh | Mtb FBA inh conf | GDH-TPI counter-2 | others
O=C(CCCc1ccccc1)NCCc1ccccc1 | 3 | -1 | 1 | 0 | -6 | . | .
Cc1cc(C)c2cc(C#N)c(NCCCNC(=O)CCC(=O)O)nc2c1 | 12 | -49 | 42* | -8 | 1 | 44* | 36*
O=C1c2cccnc2-c2ncccc21 | 5 | -1 | 2 | 0 | -6 | . | .
COc1cccc(NC(=O)c2ccco2)c1 | 4 | -1 | 2 | 9 | 2 | . | .
COC(=O)c1sc2nc(C)cc(C)c2c1N | 1 | -14 | 38* | 5 | -11 | 3 | 1
O=C(CCS(=O)(=O)c1ccccc1)Nc1ccc2c(c1)C(=O)NC2=O | 1 | -2 | 50* | 33 | -1 | + | +
COC(=O)[C@]12C[C@H](CC(=O)NCC34CC5CC(CC(C5)C3)C4)C(=O)N(CCc3ccc(OC)c(OC)c3)C1=C[C@H](C(C)(C)C)O[C@@H]2C | . | . | . | . | 0 | . | .
Cc1ccc2[nH]c3c(N4CCOCC4)ncnc3c2c1 | 21 | 1 | 82* | 35 | 6 | 178* | 145*
CC(=O)Nc1cnc(-c2ccccc2O)cn1 | 20 | . | -3 | . | -12 | . | .
Cn1c(/C=N/O)nc2ccccc21 | 4 | -2 | 52* | -9 | 5 | 21 | 10*
COc1ccc(S(=O)(=O)N2CCN(C(=O)CSc3nc4ccccc4nc3N3CCCCC3)CC2)cc1 | . | . | . | . | 7 | . | .
O=C(OCc1cn(Cc2cc(F)ccc2F)nn1)N1CCOCC1 | . | . | . | . | -7 | . | .
Clc1ccc(/C=C\c2nccc3c2[nH]c2ccccc23)cc1 | 6 | -9 | 54* | 8 | 0 | 55* | 41*
N#Cc1c(-c2ccc(C(F)(F)F)cc2)cc(-c2ccccc2)[nH]c1=S | 1 | 16 | 6 | 0 | -3 | . | .
CCOC(=O)C1=CCN(S(=O)(=O)c2ccc(Cl)cc2)C1c1ccc(Br)cc1 (stereo not given) | . | . | . | . | 2 | . | .
Cc1cc(C(=O)COC(=O)c2ccccc2O)c(C)n1CC1CCCO1 (stereo not given) | 11 | . | -1 | . | 8 | . | .
COC(=O)[C@]1(C#N)CC(=O)N(c2ccccc2)[C@@H]1c1ccccc1 | . | . | . | . | 3 | . | .
COc1ccc(N2CCN(C(=O)COC(=O)c3oc4ccc(OC)cc4c3C)CC2)cc1 | 5 | -1 | 14 | -6 | 6 | . | .
CCCCNC(=S)N(CCN(CC)CC)Cc1cc2cc3c(cc2[nH]c1=O)OCO3 | 33* | -1 | 32* | -2 | -11 | 16 | 4 | GDH-TPI dose=4.9*
O=S(=O)(Nc1ccc(-c2csc(-c3ccccc3)n2)cc1)c1ccccc1 | -6 | 5 | 0 | 2 | 2 | . | .
COc1ccc(NC(=O)CN(C)C(=O)c2cc(-c3ccc(OC)cc3)nc3ccccc23)cc1 | 19 | 2 | 35* | -5 | 3 | 49* | 36*
CCOC(=O)[C@]12CCCC=C1N(Cc1ccc(OC)cc1)C(=O)[C@@H]2CC(=O)N1CCN(C(=O)C2CC2)CC1 | . | . | . | . | -3 | . | .
Cc1ccccc1CN1CCCCC(NC(=O)Nc2ccccc2-c2ccccc2)C1=O (stereo not given) | . | . | . | . | 8 | . | .
COC(=O)C1=CN(C2CC2)C=C(C(=O)OC)C1c1ccc(C(=O)OC)cc1 | -1 | -21 | 44* | 2 | -3 | -1 | -2
Cc1ccccc1CN1CCCCC(NC(=O)c2ccccc2F)C1=O (stereo not given) | . | . | . | . | -10 | . | .
SMILES | GDH-TPI counter-1 | RecA intein inh | FBA Mtb inh | BJeLR viability | PrPC surface inh | Mtb FBA inh conf | GDH-TPI counter-2 | others
Cc1c(C)c2ccc(OCC(=O)NCCN3CCOCC3)cc2oc1=O | 6 | 0 | 97* | -4 | 2 | -6 | -3
COc1ccc(NC(=O)C2CCCN(S(=O)(=O)c3ccc4c(c3)CC(C)N4C(C)=O)C2)cc1 (stereo not given) | -3 | -1 | 0 | 9 | 4 | . | .
C=CCNc1ccc2c(c1)OC[C@H](CC(C)C)NS2(=O)=O | . | . | . | . | 13 | . | .
O=C(O)COc1ccc2c(c1)O/C(=C\c1ccco1)C2=O | 20 | -4 | 1 | -4 | -3 | . | .
CCOc1ccc(C2SCC(=O)N2c2c(C)n(C)n(-c3ccccc3)c2=O)cc1 (stereo not given) | 0 | 0 | 96* | 4 | 10 | 3 | -4
C=CCN=C1NC(c2cccc(Cl)c2)C(C(=O)OC)=C(C)N1C (stereo not given) | . | . | . | . | -10 | . | .
CCOc1ccc2[nH]c3c(NCC(C)C)ncnc3c2c1 | 1 | 4 | 77* | 9 | . | 126* | 110*
COCO[C@@H]1CC(CO)=C[C@H]2OCO[C@H]21 | . | . | . | . | 6 | . | .
Cc1ccc(NC(=O)Cc2cccc(OC(F)(F)F)c2)c(S(=O)(=O)N2CCOCC2)c1 | . | . | . | . | 5 | . | .
CCSc1n[nH]c2nc3c(c(=O)n12)C1(CCCC1)Cc1ccccc1-3 | 4 | -25 | 28* | 2 | -1 | -2 | -4
c1cncc(CNc2cccc(-c3nc4ccccc4[nH]3)c2)c1 | 8 | 2 | 48* | 5 | 0 | 0 | -3
Cn1nnc2c(NCc3ccco3)nccc21 | -3 | 0 | 64* | -14 | -2 | 53* | 43*
CC(=O)Nc1nc2ncccn2c1-c1ccc(F)c(F)c1 | . | . | . | . | -6 | . | .
CC[C@@H](C)[C@H](NC(=O)CNC(=O)Cc1c(C)c2c(cc(C)c3c(C)coc32)oc1=O)C(=O)O | 12 | -3 | 82* | 10 | 4 | 50* | 35*
CCC(C)Sc1ccc(-c2nc3ccc(C)cn3c2NCc2ccccc2)cc1 (stereo not given) | 15 | . | 38* | . | 2 | 94* | 75*
CCCCNS(=O)(=O)/C=C/c1ccc(OC)cc1CNC(=O)OC(C)(C)C | . | . | . | . | 1 | . | .
COc1ccc(-c2oc3ccccc3c(=O)c2OCC(=O)O)cc1 | 35* | -3 | 98* | -4 | 2 | + | 163*
COc1ccc(OC)c(/C=N/NC(=O)CCc2n[nH]c(=O)[nH]c2=O)c1 | 13 | 1 | 60* | -8 | -5 | 119* | 87*
COC(=O)c1cccc(NS(=O)(=O)c2cccs2)c1C | 19 | -2 | 2 | -17 | 7 | . | .
O=C(Nc1cccc(Cl)c1)c1ccccc1 | 11 | . | 5 | . | 13 | . | .
